Screening data: PubChem, National Center for Advancing Translational Sciences (NCATS)
Hits are enriched below; roughly 22% of the tested compounds scored in any of these assays.
Pf growth 96h – P. falciparum growth inhibition at 96 hours; P. falciparum luciferase reporter growth, 96 h; Potency, µM (doses to about 28.7 µM), hits mostly inhibitors; 320,000 tested, 6.9% active; AID 504834
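Compounds incubated with erythrocytes infected by luciferase-expressing P. falciparum (2% hematocrit, 0.05% parasitemia final) for 96 hours, 37 C in 5% CO2. Growth inhibition scored as decreased luciferase luminescence.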
Shiga toxin inh – inhibitors of Shiga toxin in Vero cells; Vero cells, Shiga toxin protein synthesis inhibition reporter; inhibition, % at 38.7 µM; 290,000 tested, 9.2% active; in the data active = inhibition mostly above about 28%, no sharp cut-off; inactive = mostly below about 43%
Cycloheximide cs – counter-screen hit for Shiga toxin inhibitors, cycloheximide; AID 2314; max response, %; cell reporter, cycloheximide protein synthesis inhibition counterscreen; 300,000 tested, 12% active; in the data active = max response mostly above about 13%, no sharp cut-off; inactive = mostly below about 14%; also: read at 38.3 µM for the half of the compounds with a filed dose
Pf growth 48h – P. falciparum growth inhibition at 48 hours (one generation) | P. falciparum luciferase growth in erythrocytes, 48 h | Potency, µM (doses to about 28.7 µM), usual class: inhibitors | 310,000 tested, 5.9% active | AID 504832
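Luminescence readout; reporter = integrated firefly luciferase in P. falciparum. RBC culture at 2% hematocrit, 0.1% parasitemia final, 37 C/5% CO2; decreased signal taken as growth inhibition.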
LmPK inh – blocks Leishmania mexicana pyruvate kinase activity; Q27686; 290,000 tested, 0.37% active; purified LmPK, Kinase-Glo ATP luminescence, 1 h; Potency, µM (series often up to 57.5 µM), most hits filed as inhibitors; AID 1721
Target sequence (Q27686 whole entry, looked up): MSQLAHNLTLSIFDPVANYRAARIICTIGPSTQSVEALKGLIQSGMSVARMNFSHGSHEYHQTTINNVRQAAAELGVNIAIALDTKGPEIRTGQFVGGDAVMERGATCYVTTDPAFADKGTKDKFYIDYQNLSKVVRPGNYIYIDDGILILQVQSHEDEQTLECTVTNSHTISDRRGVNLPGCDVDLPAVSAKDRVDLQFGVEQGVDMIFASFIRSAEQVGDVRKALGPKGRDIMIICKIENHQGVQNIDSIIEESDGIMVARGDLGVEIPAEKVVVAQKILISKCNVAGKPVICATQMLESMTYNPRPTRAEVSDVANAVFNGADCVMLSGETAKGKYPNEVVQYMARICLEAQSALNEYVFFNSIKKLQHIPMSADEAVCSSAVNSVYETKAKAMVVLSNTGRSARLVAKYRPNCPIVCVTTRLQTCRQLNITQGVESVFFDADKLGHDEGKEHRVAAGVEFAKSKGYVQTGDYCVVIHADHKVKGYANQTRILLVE
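Purified LmPK (0.1 nM) with 0.5 mM PEP and 0.1 mM ADP in imidazole buffer pH 7.2 with MgCl2/KCl, 1 h at room temperature. ATP formed was read by luciferase luminescence and normalized to no-enzyme and uninhibited controls.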
A number is an active result; – = inactive; ? = inconclusive; · = no result given; [ ] = another dose, or the depositor's remark. Unless noted, calls follow the shape of the dose curve; as a rule, active = well fitted inhibition curve with a large enough effect; inconclusive = small, poorly fitted or top-dose-only effect, or another doubt; inactive = no such curve, though single readings can be large or run the other way.

SMILES | Pf growth 96h | Shiga toxin inh | Cycloheximide cs | Pf growth 48h | LmPK inh
CCOc1ccc(-c2cc3cc(OC)c(OC)cc3c(C)n2)cc1 | – | – | – | – | –
CCCC(=O)OCC(=O)Nc1ccc2c(c1)OCO2 | – | – | 15 | – | –
CN1CCN(NC(=O)c2ccc(Cl)c(S(=O)(=O)Nc3ccc(Cl)cc3)c2)CC1 | – | – | – | – | –
CCC(C)(C)NC(=O)CN(C(=O)CCC(=O)Nc1nccs1)c1ccc2c(c1)OCCO2 | – | 57 | 51 | ? | –
COc1cc2cc(C(c3nnnn3C3CCCCC3)N(C)C3CCCCC3)c(=O)[nH]c2cc1OC (configuration not stated) | – | – | – | 5.9µM | –
CCOC(=O)CC(=O)CSc1ccc2nnc(-c3ccc(F)cc3)n2n1 | · | – | – | ? | –
Cc1c(CC(=O)NC(C)C)c(=O)oc2cc3c(cc12)CCC(C)(C)O3 | – | 53.9 | 35.4 | – | –
CN(C)C(CNC(C(=O)Nc1ccc(F)cc1)c1ccccc1)c1ccccc1 (configuration not stated) | – | – | – | ? | –
COc1ccc(-c2csc(NC(=O)c3ccccc3C(=O)O)n2)cc1 | – | – | – | – | –[11.5 µM]
CCc1noc(C)c1C(=O)Nc1nc(-c2ccc(Cl)cc2Cl)cs1 | – | – | – | – | –
COc1ccc(S(=O)(=O)N2CCN(CC(O)COc3ccc(CC#N)cc3)CC2)cc1OC (configuration not stated) | ? | – | – | – | –
Cc1cc(=O)oc2cc(OCC(=O)N3CCN(C(=O)C4COc5ccccc5O4)CC3)ccc12 (configuration not stated) | 13.1µM | – | – | ? | –
Cc1ccc(C(=O)Nc2ccc(C(=O)N3CCCCC3)cc2)cc1 | – | – | 27 | – | –
CC(=O)/C(N=Nc1ccc(C(=O)O)cc1[N+](=O)[O-])=C(\C)O | – | – | – | – | 25µM
CCOc1ccc2ncc(C(=O)c3ccc(OC)cc3)c(N3CCN(CC)CC3)c2c1 | – | – | – | ? | –
Cc1ccc(O)c(C(=O)c2coc(=N)c(C(=O)NC(C)C)c2)c1 | · | – | – | ? | –
CN1C(=O)C(=Cc2ccccc2Oc2ccc(Cl)cc2)C(=O)N(C)C1=O | – | – | – | – | –
COc1ccc(C(C(=O)NC2CCCCC2)N(C(=O)c2ccccn2)c2cccnc2)cc1 (configuration not stated) | – | – | – | – | –
Cc1ccc(S(=O)(=O)N2CCN(Cc3ccco3)CC2)c(C)c1 | ? | – | – | ? | –
Cc1nnc2sc(SCC(=O)N3CCC(C)CC3)nn2c1=O | 3.7µM | – | – | ? | –
O=C(NCc1cccs1)c1ccc(N2CCCC2=O)cc1 | – | 53 | 36 | · | –
COc1cccc(NC(=O)CN(C)C(=O)c2cc3c(s2)CCC3)c1 | – | · | · | – | ·
O=C(Nc1ccc(Cl)cc1)C(Cl)C(=O)c1ccccc1 (configuration not stated) | – | – | 18.8 | – | –
Cn1c(-c2ccc3ccccc3n2)nc2cnccc21 | – | 49.3 | 26.8 | – | –
Cc1nn(CC(=O)Nc2ccc(C(=O)N3CCCC3)cc2)c(=O)c2ccccc12 | 9.3µM | – | – | – | –
SMILES | Pf growth 96h | Shiga toxin inh | Cycloheximide cs | Pf growth 48h | LmPK inh
CCn1c(NCc2ccc(OC)cc2)nc2ccccc21 | – | 22.7 | 12.0 | – | –
Cn1c(Cl)c(/C=N/OC(=O)c2ccccc2Cl)c2ccccc21 | – | – | 14.4 | – | –
COc1ccc(C(=O)C2CCCN(Cc3cccn3-c3ccc(Cl)cn3)C2)c(OC)c1 (configuration not stated) | – | – | – | 4.15µM | –
Cc1cccc(Nc2nnc(SCc3cn4ccsc4n3)s2)c1 | 5.9µM | – | 20 | 9.3µM | –
CCOc1ccc(/C=N/NC(=S)NC2CC3CCC2C3)cc1 (configuration not stated) | ? | – | – | ? | –
CCOC(=O)C(N)CSC1CC(=O)N(CCc2ccccc2)C1=O (configuration not stated) | – | – | – | – | –
